Experimental data from PubChem BioAssay (NCI).
Compounds without any hit were thinned out: in the full panel of roughly 79,000, 15% have a hit. Cut-off read from the data, not from the text of the source: active = growth inhibition above about 70%; inactive = the rest. Where a SMILES comes first, the peptide text is derived from it. [ ]: non-standard residue; d: D form. The star is where a group is joined. ξ: configuration not given here. ξV = CC(C)C(N)C(=O)O; ClAc = O=C(CCl)*

Columns and labels:
[1] = NCI Yeast Anticancer Drug Screen. Data for the rad50 strain (AID 155);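 note: 0% = growth of vehicle-only cultures of the same strain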; settings: S. cerevisiae rad50 strain growth inhibition; at 50.0 µM; stronger effect = higher value
Method in brief: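 Readout: growth inhibition relative to vehicle-treated cultures. Compound exposure was carried out in a genetically defined yeast strain deficient in DNA damage repair.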

[2] = NCI Yeast Anticancer Drug Screen. Data for the mec2-1 strain (AID 157); settings: S. cerevisiae mec2-1 strain, at 50.0 µM, stronger effect = higher value
Method in brief: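 Yeast mec2-1 mutant treated with compound. Readout: growth inhibition vs vehicle controls.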

[3] = NCI Yeast Anticancer Drug Screen. Data for the mlh1 rad18 strain (AID 175); settings: S. cerevisiae mlh1 rad18 strain growth inhibition; at 50.0 µM; stronger effect = higher value
Method in brief: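 Yeast w/ defined DNA-repair lesions; compound exposure; growth vs vehicle controls → % inhibition.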

Measured: growth inhibition

Cc1cc(C)cc(NC(=O)c2ccccc2N)c1
inactive: [1] -5.15% | [2] -27.9% | [3] -4.6%

O=C1NC(=O)C(c2ccccc2)(C2CCC2)N1 (stereo not given)
inactive: [1] -6.95% | [2] -33.1% | [3] -13.3%

CCOC(=O)C(C#N)C(C(C)=O)C(=O)OCC (stereo not given)
inactive: [1] 9.15% | [2] -1.45% | [3] 31.4%

COc1ccc(C2NC(=O)c3ccccc3N2)c(OC)c1OC (stereo not given)
inactive: [1] -8.55% | [2] -20.5% | [3] -16.4%

C(=N\N=C\c1c[nH]c2ccccc12)/c1c[nH]c2ccccc12
inactive: [1] -21.6% | [2] -21.9% | [3] 0.25%

O=c1oc(-c2cccc([N+](=O)[O-])c2)nc2ccccc12
inactive: [1] 4.4% | [2] -10.2% | [3] 4.8%

Cc1ccc(N2CSC(=S)N(c3ccc(C)cc3)C2)cc1
inactive: [1] -10.4% | [2] -25.9% | [3] 46.6%

O=C1NC(c2ccc3ccccc3c2)Nc2ccccc21 (stereo not given)
inactive: [1] -2.85% | [2] -9.2% | [3] 19.1%

CC1CCN(c2ccc([N+](=O)[O-])cc2)CC1
inactive: [1] -17.6% | [2] -29.9% | [3] -9.05%

O=C(O)c1ccc(NCn2c(=S)[nH]c3ccccc32)cc1O
inactive: [1] -7.6% | [2] -42.5% | [3] -16.2%

CC(C)C(NC(=O)CNC(=O)CCl)C(=O)O (stereo not given) (ClAc-Gly-[ξV]-OH)
inactive: [1] 7.6% | [2] -16.5% | [3] 4.1%

Cc1cc(CSC(=N)N)c(C)cc1CSC(=N)N
inactive: [1] -12.1% | [2] -39.6% | [3] -7.5%

O=C(O)/C=C/C(=O)Nc1cc(Cl)ccc1Cl
inactive: [1] 9.6% | [2] 12.1% | [3] 24.6%

COc1ccc(-c2cc(=O)c3ccc(O)cc3o2)cc1
inactive: [1] 7.55% | [2] -13.3% | [3] 38%

CCOC(=O)C(C)Oc1ccccc1[N+](=O)[O-] (stereo not given)
inactive: [1] -24.6% | [2] -41.2% | [3] -15.8%

C(=N\n1cnnc1)/c1ccc2c(c1)CCC2
inactive: [1] -21.6% | [2] -34.5% | [3] -20.4%

C=CCCCCCCCCC(=O)Cl
inactive: [1] 33.9% | [2] 3.35% | [3] 11.1%

Cc1cc(Cl)ccc1NCN1C(=O)c2ccccc2C1=O
inactive: [1] -6.8% | [2] -8.9% | [3] 15.8%

N#C/C(=C/c1ccc(O)c(O)c1)C(N)=O
inactive: [1] 23.6% | [2] -4.15% | [3] 17.1%

O=C(O)/C=C\C(=O)Nc1ccccc1NC(=O)/C=C/C(=O)O
inactive: [1] 3.45% | [2] -26.1% | [3] -16.2%

O=C1CCC2CN3CCc4c([nH]c5ccccc45)C3CC2C1 (stereo not given)
inactive: [1] 26.2% | [2] 14.4% | [3] 32.7%

COc1ccc(/C=C(\C#N)c2ccc(Cl)cc2)cc1OC
inactive: [1] -2.05% | [2] -8% | [3] -1.15%

CCn1c(C)nc2cc(S(=O)(=O)CS(C)(=O)=O)ccc21
inactive: [1] 17% | [2] -12.8% | [3] 19.8%

CCOc1ccc(/C=N/NS(=O)(=O)c2ccc(C)cc2)cc1
inactive: [1] -3.6% | [2] -34.5% | [3] -8.2%

C[n+]1ccc(/C=C\c2ccc3c(c2)OCO3)cc1
inactive: [1] -1.4% | [2] -26.9% | [3] 2.6%

O=c1oc(-c2ccc(Cl)cc2)nc2cc(Cl)ccc12
inactive: [1] -20.6% | [2] -14.7% | [3] -20.8%

CCCCCCCCCCCCCCCCOc1ccc(C)cc1
inactive: [1] -14.3% | [2] -29.5% | [3] -27.9%

Cc1ccc(NC(=O)/C=C/C(=O)O)c(NC(=O)/C=C/C(=O)O)c1
inactive: [1] 4.8% | [2] -1.15% | [3] 28.8%

COc1cc(/C=N/NC(=O)c2cccs2)cc(OC)c1OC
inactive: [1] -12.8% | [2] -26.1% | [3] -13.3%

COc1cc(-c2cc(=O)c3c(O)cc(C)cc3o2)cc(OC)c1OC
inactive: [1] -0.85% | [2] -9.8% | [3] -17.8%
